Compounds with a hit are over-represented: about 5.6% of the library has one in this group of screens.
ALR H2O2 inh: inhibitors of human ALR sulfhydryl oxidase, primary screen, biochemical, H2O2 detection, HRP-luminol luminescence, single point. purified ALR, DTT oxidation. inhibition, % (no concentration beside the values). 290,000 compounds, 3.8% hits;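 active = mean replicate inhibition above about 79%, with every replicate also reaching it, limit read from the data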
Target sequence (P55789 whole entry, looked up): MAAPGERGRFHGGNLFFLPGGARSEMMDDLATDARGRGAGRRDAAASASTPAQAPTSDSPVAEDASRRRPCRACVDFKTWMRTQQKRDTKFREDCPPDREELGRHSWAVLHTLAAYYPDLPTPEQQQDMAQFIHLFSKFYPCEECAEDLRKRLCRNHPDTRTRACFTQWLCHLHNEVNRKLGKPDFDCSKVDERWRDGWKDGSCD
PHOSPHO1 inh: PubChem AID 1565; inhibition, % at 13.3 µM; 290,000 compounds, 1.1% hits; Phosphoethanolamine/phosphocholine phosphatase (Homo sapiens), Q8TCT1; recombinant PHOSPHO1, absorbance phosphatase assay; in the data active = inhibition above about 60%
Target sequence (Q8TCT1 whole entry, looked up): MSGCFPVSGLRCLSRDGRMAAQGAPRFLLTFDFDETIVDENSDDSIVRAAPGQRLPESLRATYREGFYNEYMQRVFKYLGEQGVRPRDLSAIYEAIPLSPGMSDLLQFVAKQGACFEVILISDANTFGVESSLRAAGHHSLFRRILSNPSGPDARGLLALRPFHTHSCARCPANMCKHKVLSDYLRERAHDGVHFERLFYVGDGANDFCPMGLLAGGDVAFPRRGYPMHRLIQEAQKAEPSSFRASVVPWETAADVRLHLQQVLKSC
PfGluPho inh: PfG6PD enzyme inhibitors, primary screen, biochemical, fluorescence intensity, uHTS. glucose-6-phosphate dehydrogenase-6-phosphogluconolactonase (Plasmodium falciparum 3D7). PfGluPho enzyme, NADPH resazurin-diaphorase fluorescence. inhibition, % at 20 µM. 350,000 compounds, 0.78% hits;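 active = inhibition reaching at least a set limit at 20 µM in the primary screen, cut at about 59% in these data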;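 also: 0% = DMSO wells with substrate and 100% = DMSO wells lacking glucose-6-phosphate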
Cardio protect: cardioprotection against H2O2-induced cell death, primary screen, uHTS, H9c2 cells, ATPLite luminescence; 360,000 compounds, 0.63% hits; protection from H2O2 cell death, % at 20 µM; H9c2 cardiomyocytes, H2O2 injury protection, 2 h; AID 588492, 2011;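 active = compounds giving at least 50% protection of heart cells from peroxide-induced death in the single-dose screen, raw or plate-pattern-corrected value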;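 also: 0% = DMSO wells with peroxide and 100% = DMSO wells without peroxide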
PfM18AAP inh-1: PfM18AAP inhibitors, malaria aminopeptidase, primary screen, biochemical, QFRET, recombinant enzyme. M18 aspartyl aminopeptidase (Plasmodium falciparum 3D7). H-Glu-NHMec fluorogenic cleavage. inhibition, % at 7.35 µM. 290,000 compounds, 1.2% hits. AID 1822, 2009;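 active = inhibition above the campaign mean inhibition over all tested compounds plus 3 SD, cut at about 28% in these data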;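 also: 0% = plate median of test compound wells and 100% = 2 mM ZnCl2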
PfM18AAP inh-2: PfM18AAP inhibitors, malaria aminopeptidase, confirmation, biochemical, QFRET, recombinant enzyme, triplicate | shares compounds with PfM18AAP inh-1 | H-Glu-NHMec fluorogenic cleavage | inhibition, % at 7.35 µM | 2,400 compounds, 28% hits | AID 2170, 2009;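 active = mean inhibition over replicate wells above the hit cutoff set for the earlier primary screen, cut at about 29% in these data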;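 also: 0% = median of test compound wells and 100% = 2 mM ZnCl2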
CTSL1 confirm: cathepsin L1 inhibitors, retest, confirmation, counter-screen for PFM18AAP inhibitor project, biochemical, QFRET, triplicate; shares compounds with PfM18AAP inh-1; purified cathepsin L1, Z-Leu-Arg-MCA fluorescence; inhibition, % at 5.96 µM; 2,400 tested, under 10 active;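 active = average inhibition across replicates above the hit cutoff set in the earlier primary screen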;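 also: 0% = median of test compound wells and 100% = Z-Phe-Ala-diazomethylketone 1 µM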
Numbers without * were called inactive; x = no result given.

SMILES | ALR H2O2 inh | PHOSPHO1 inh | PfGluPho inh | Cardio protect | PfM18AAP inh-1 | PfM18AAP inh-2 | CTSL1 confirm
Oc1ccc(-c2csc(Nc3cccc4ccccc34)n2)cc1O | 73 | 14 | 10 | 49 | 55* | 25 | -13
COc1ccc(-n2c(O)c(/C=N/n3cnnc3)c3ccccc3c2=O)cc1 | 28 | -23 | -22 | 14 | 67* | 74* | 5
CC1(C)Cc2c(c(N3CCOCC3)nc3sc(C(=O)Nc4ccc(Cl)cc4)c(N)c23)CO1 | x | -144 | 50 | 4 | 40* | 0 | -7
CCc1ccccc1NC(=O)c1ccc(OCc2c(C)noc2C)cc1 | 1 | x | -1 | -2 | x | x | x
COc1ccc(NC(=S)NNC(=S)Nc2cccc(C(F)(F)F)c2)cc1 | 14 | 41 | 23 | -6 | 42* | -19 | 0
Cc1ccc(S(=O)(=O)N2Cc3ccccc3CC2C(=O)Nn2cnnc2)cc1 (stereo not given) | 0 | -15 | 3 | 4 | 41* | 36* | -3
Cc1cc(C)nc(SCCN(C)C)n1 | -6 | 29 | -6 | 10 | 1 | x | x
O=[N+]([O-])/C(C(Cl)=C(Cl)Cl)=C(\Nc1ccc(F)cc1)n1cncn1 | 96* | 93* | x | x | 81* | 79* | 8
O=C(CSc1nc2[nH]ncc2c(=O)n1-c1ccccc1)NCc1cccs1 | -2 | -5 | -7 | -5 | 57* | 39* | 0
O=C(O)c1c[nH]c(=S)n1-c1ccc(F)cc1 | 26 | 104* | 43 | 0 | 51* | 39* | -2
Cc1ccc(Cn2ncc(Cl)c(Cl)c2=O)cc1 | 15 | 0 | 6 | -7 | -7 | x | x
Cc1ccc(C)c(S(=O)(=O)NNC(=O)c2sc(NS(=O)(=O)c3ccccc3)nc2C)c1 | 14 | 19 | -18 | 0 | 36* | -10 | -1
CC(=O)c1ccc(NC(=O)C[n+]2ccc(N(C)C)cc2)cc1 | -16 | 39 | -7 | 3 | 1 | x | x
Cc1cc(C)c2c(=O)n(CC(=O)NCCCN3CCOCC3)sc2n1 | 46 | 37 | 70* | 22 | 54* | 32* | 0
COc1cc(C)c(CN2CCC(n3nccc3NC(=O)C3CCOC3)CC2)cc1C (stereo not given) | -2 | 60 | -11 | 0 | -1 | x | x
CCn1cc(/C=C(\NC(=O)c2cc(OC)c(OC)c(OC)c2)C(=O)N2CCOCC2)c2ccccc21 | x | x | -3 | 6 | x | x | x
CCOC(=O)C1=C(COC(=O)c2ccccc2[N+](=O)[O-])NC(=O)NC1C (stereo not given) | x | x | -15 | 1 | x | x | x
O=C(NNS(=O)(=O)c1ccc([N+](=O)[O-])cc1)c1ccc([N+](=O)[O-])cc1 | -4 | -14 | -10 | -2 | 35* | 15 | -7
Cc1ccc(C2c3c(C)nn(-c4ccc([N+](=O)[O-])cc4)c3N=C3C(=O)Nc4ccccc4N32)cc1 (stereo not given) | -2 | 34 | x | x | -12 | x | x
Cc1ccc(/C=c2\sc3n(c2=O)CN(c2cccc(Br)c2)CN=3)o1 | -1 | -71 | 30 | 2 | 37* | -58 | -2
OCCCc1ccc(O)c(O)c1 | 20 | 0 | 16 | -2 | 45* | 27 | 3
COc1ccc(/C(C)=N/Nc2nc3ccccc3nc2C)cc1OC | 64 | 24 | 1 | -11 | 39* | -21 | 3
COc1ccc(S(=O)(=O)NCC2CCCN(C(=O)CCC(F)(F)F)C2)cc1 (stereo not given) | x | 14 | -16 | -1 | 4 | x | x
CC(=O)Nc1cccc(NC(=O)Cc2cccs2)c1 | -8 | 19 | -4 | 0 | 3 | x | x
COc1cccc(C(=O)C(=O)c2cccc(OC)c2OC)c1OC | x | x | -3 | -2 | x | x | x
SMILES | ALR H2O2 inh | PHOSPHO1 inh | PfGluPho inh | Cardio protect | PfM18AAP inh-1 | PfM18AAP inh-2 | CTSL1 confirm
O=C(CCCn1c(=S)[nH]c2cc3c(cc2c1=O)OCO3)N1CCc2ccccc2C1 | -1 | -48 | -4 | 3 | 3 | x | x
O=C(O)CCN1C(=O)C(=C2CCCCCC2)SC1=S | 6 | -8 | -24 | -1 | 15 | x | x
O=C(NCC1CCCO1)c1ccc2c(c1)N(Cc1ccccc1)C(=O)CS2=O (stereo not given) | -13 | 22 | 32 | 4 | 42* | -63 | -5
CCc1ccc(-c2nc(CSCC(=O)NCc3ccco3)c(C)o2)cc1 | x | -14 | 4 | -13 | 8 | x | x
COc1ccc2c(c1)c(=O)oc1cc(O)ccc12 | -3 | 24 | -2 | 0 | 3 | x | x
CC1CCC2(CC1)NC(=S)N(c1ccccc1)N2 (stereo not given) | 93* | 100* | 22 | 1 | 45* | -24 | 2
